Out of some 5,500 compounds screened, about 2,000 (36%) were called active. Not shown: some 18% with an inconclusive outcome. Cut-off read from the data, not from the text of the source: active = normalized growth mostly below about 0.91 (no sharp cut-off); inconclusive = no clear call, values can overlap the other calls; inactive = mostly above about 0.92. Some of the results follow.
Assay: chemical genetic growth profiling, strain panel (AID 1159580);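 note: tested at 20 µM; growth read once vehicle control cultures reached saturation at 30 °C; 1 = growth at the plate median or of vehicle wells; lower values mean less growth of the strain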
Conditions: growth OD

Measured: normalized growth

C=C[C@H]1CN2CC[C@H]1C[C@@H]2[C@H](O)c1ccnc2ccccc12
inactive: S. cerevisiae deletion strains, locus YKL009W, strain mrt4, hits give low values 0.976 | S. cerevisiae deletion strains, locus YKL068W, hits give low values 0.979 | S. cerevisiae deletion strains, locus YKL085W, strain MDH1 (second series), hits give low values 0.972 | S. cerevisiae deletion strains, locus YKL085W, strain MDH1, hits give low values 0.972 | S. cerevisiae deletion strains, locus YKL160W, strain elf1, hits give low values 0.991 | S. cerevisiae deletion strains, locus YKL190W, strain CNB1, hits give low values 0.99 | S. cerevisiae deletion strains, locus YKR001C, strain vps1, hits give low values 0.997 | S. cerevisiae deletion strains, locus YKR026C, strain gcn3, hits give low values 0.991 | S. cerevisiae deletion strains, locus YKR091W, strain srl3, hits give low values 0.979 | S. cerevisiae deletion strains, locus YLL001W, strain dnm1, hits give low values 0.989 | S. cerevisiae deletion strains, locus YLL026W, hits give low values 0.995 | S. cerevisiae deletion strains, locus YLL041C, strain sdh2, hits give low values 0.987 | S. cerevisiae deletion strains, locus YLR027C, strain aat2, hits give low values 0.992 | S. cerevisiae deletion strains, locus YLR039C, strain RIC1, hits give low values 0.98 | S. cerevisiae deletion strains, locus YLR058C, strain SHM2, hits give low values 0.992 | S. cerevisiae deletion strains, locus YLR102C, strain apc9, hits give low values 0.988 | S. cerevisiae deletion strains, locus YLR113W, strain HOG1, hits give low values 0.967 | S. cerevisiae deletion strains, locus YLR221C, strain rsa3, hits give low values 1.02 | S. cerevisiae deletion strains, locus YLR258W, strain gsy2, hits give low values 0.991 | S. cerevisiae deletion strains, locus YLR262C, strain YPT6 (second series), hits give low values 1.01 | S. cerevisiae deletion strains, locus YLR262C, strain YPT6, hits give low values 0.983 | S. cerevisiae deletion strains, locus YLR268W, strain sec22, hits give low values 0.937 | S. cerevisiae deletion strains, locus YLR320W, strain mms22, hits give low values 0.998 | S. cerevisiae deletion strains, locus YLR330W, strain CHS5, hits give low values 0.986 | S. cerevisiae deletion strains, locus YLR342W, strain FKS1 (second series), hits give low values 1.11 | S. cerevisiae deletion strains, locus YLR342W, strain FKS1, hits give low values 0.984 | S. cerevisiae deletion strains, locus YLR357W, strain rsc2, hits give low values 0.976 | S. cerevisiae deletion strains, locus YLR370C, strain arc18, hits give low values 0.994 | S. cerevisiae deletion strains, locus YLR371W, strain rom2, hits give low values 0.977 | S. cerevisiae deletion strains, locus YLR384C, strain iki3, hits give low values 0.995 | S. cerevisiae deletion strains, locus YLR418C, strain cdc73, hits give low values 0.982 | S. cerevisiae deletion strains, locus YML016C, strain PPZ1, hits give low values 0.999 | S. cerevisiae deletion strains, locus YML032C, strain rad52, hits give low values 0.968 | S. cerevisiae deletion strains, locus YML120C, strain ndi1, hits give low values 1.01 | S. cerevisiae deletion strains, locus YML124C, strain tub3, hits give low values 0.986 | S. cerevisiae deletion strains, locus YMR058W, strain fet3, hits give low values 0.982 | S. cerevisiae deletion strains, locus YMR078C, strain ctf18, hits give low values 0.983 | S. cerevisiae deletion strains, locus YMR125W, strain sto1, hits give low values 0.977 | S. cerevisiae deletion strains, locus YMR129W, hits give low values 0.988 | S. cerevisiae deletion strains, locus YMR205C, strain PFK2, hits give low values 0.988 | S. cerevisiae deletion strains, locus YMR223W, strain ubp8, hits give low values 1.01 | S. cerevisiae deletion strains, locus YMR231W, strain pep5, hits give low values 0.979 | S. cerevisiae deletion strains, locus YMR263W, strain SAP30, hits give low values 0.989 | S. cerevisiae deletion strains, locus YMR307W, strain GAS1, hits give low values 1.09 | S. cerevisiae deletion strains, locus YNL067W, strain RPL9B, hits give low values 0.977 | S. cerevisiae deletion strains, locus YNL071W, strain lat1, hits give low values 0.988 | S. cerevisiae deletion strains, locus YNL128W, strain TEP1, hits give low values 0.982 | S. cerevisiae deletion strains, locus YNL153C, strain GIM3, hits give low values 0.991 | S. cerevisiae deletion strains, locus YNL183C, strain NPR1, hits give low values 0.951 | S. cerevisiae deletion strains, locus YNL209W, strain ssb2, hits give low values 0.995 | S. cerevisiae deletion strains, locus YNL233W, strain BNI4, hits give low values 0.985 | S. cerevisiae deletion strains, locus YNL248C, strain rpa49, hits give low values 0.982 | S. cerevisiae deletion strains, locus YNL250W, strain rad50, hits give low values 0.986 | S. cerevisiae deletion strains, locus YNL271C, strain bni1, hits give low values 0.983 | S. cerevisiae deletion strains, locus YNL298W, strain CLA4, hits give low values 0.985 | S. cerevisiae deletion strains, locus YNL307C, strain MCK1, hits give low values 0.992 | S. cerevisiae deletion strains, locus YNL322C, strain KRE1 (second series), hits give low values 0.975 | S. cerevisiae deletion strains, locus YNL322C, strain KRE1, hits give low values 0.992 | S. cerevisiae deletion strains, locus YNR049C, strain mso1, hits give low values 0.986 | S. cerevisiae deletion strains, locus YNR052C, strain pop2, hits give low values 0.992 | S. cerevisiae deletion strains, locus YOL006C, strain TOP1, hits give low values 0.992 | S. cerevisiae deletion strains, locus YOL012C, strain htz1 1.51 | S. cerevisiae deletion strains, locus YOL147C, strain pex11, hits give low values 0.979 | S. cerevisiae deletion strains, locus YOR001W, strain rrp6, hits give low values 1.01 | S. cerevisiae deletion strains, locus YOR061W, strain CKA2, hits give low values 0.986 | S. cerevisiae deletion strains, locus YOR069W, strain VPS5, hits give low values 0.997 | S. cerevisiae deletion strains, locus YOR070C, strain gyp1, hits give low values 1 | S. cerevisiae deletion strains, locus YOR080W, strain dia2, hits give low values 0.985 | S. cerevisiae deletion strains, locus YOR083W, strain WHI5, hits give low values 0.991 | S. cerevisiae deletion strains, locus YOR106W, strain vam3, hits give low values 0.999 | S. cerevisiae deletion strains, locus YOR136W, strain idh2, hits give low values 1 | S. cerevisiae deletion strains, locus YOR144C, strain elg1, hits give low values 0.983 | S. cerevisiae deletion strains, locus YOR184W, strain ser1, hits give low values 0.982 | S. cerevisiae deletion strains, locus YOR231W, strain MKK1, hits give low values 0.983 | S. cerevisiae deletion strains, locus YOR265W, strain rbl2, hits give low values 1 | S. cerevisiae deletion strains, locus YOR270C, strain vph1, hits give low values 1 | S. cerevisiae deletion strains, locus YOR290C, strain snf2, hits give low values 0.982 | S. cerevisiae deletion strains, locus YOR316C, strain cot1, hits give low values 0.972 | S. cerevisiae deletion strains, locus YPL051W, strain arl3, hits give low values 0.994 | S. cerevisiae deletion strains, locus YPL055C, strain LGE1, hits give low values 0.997 | S. cerevisiae deletion strains, locus YPL078C, strain atp4, hits give low values 0.99 | S. cerevisiae deletion strains, locus YPL106C, strain sse1, hits give low values 0.967 | S. cerevisiae deletion strains, locus YPL240C, strain hsp82, hits give low values 0.999 | S. cerevisiae deletion strains, locus YPL241C, strain CIN2, hits give low values 0.989 | S. cerevisiae deletion strains, locus YPL256C, strain CLN2, hits give low values 0.978 | S. cerevisiae deletion strains, locus YPR119W, strain clb2, hits give low values 0.974 | S. cerevisiae deletion strains, locus YPR141C, strain kar3, hits give low values 0.981 | S. cerevisiae deletion strains, locus YPR163C, strain tif3, hits give low values 0.977 | S. cerevisiae deletion strains, locus YPR167C, strain met16, hits give low values 0.979 | S. cerevisiae deletion strains, strain wtn01, hits give low values 0.98 | S. cerevisiae strains, strain wild type, hits give low values 1
